Sampled rows, rich in hits. Any-hit rate of the full collection: about 7.6%.
ELG1 DNA repair = ELG1-dependent DNA repair inhibition; hit rate 2.3% among 330,000; HEK293T ELG1-luciferase reporter, luminescence, 16 h; DNA damage induced by 5-fluorouridine; Potency, µM (highest dose often 46.1 µM), hits mostly inhibitors; also: nearly all actives have a fitted effect of over 55% in size
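Quantitative HTS, concentration-response format. 2,000 cells/well co-treated with 5-fluorouridine and compound, 16 hr in 5% CO2 at 37 °C; ONE-Glo luminescence read after 30 min.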
p53 reactivation = re-activators of mutant p53; H1299 p53-A138V BP100-luciferase reporter, luminescence, 24 h; AID 504706; hit rate 0.063% among 320,000; Potency, µM (doses to about 92.2 µM), usual class: activators; also: nearly all actives have a fitted effect of over 45% in size
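p53-null H1299 cells stably carrying temperature-sensitive p53-A138V and a BP100-luciferase reporter were pinned with compounds (4-point, 1:5 series) and held 24 hrs at 37 deg C. Luminescence was read 10 min after detection reagent.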
RORgamma inh = inhibitors of mouse ROR gamma transcriptional activity | P51450 | Drosophila S2 Gal4-RORgamma UAS-luciferase reporter, 20 h | Potency, µM (series often up to 53.6 µM), actives largely listed as inhibitors | hit rate 5.4% among 310,000 | AID 2551; also: nearly all actives have a fitted effect of over 60% in size
Target sequence (P51450 whole entry, looked up, the tested form may be a part): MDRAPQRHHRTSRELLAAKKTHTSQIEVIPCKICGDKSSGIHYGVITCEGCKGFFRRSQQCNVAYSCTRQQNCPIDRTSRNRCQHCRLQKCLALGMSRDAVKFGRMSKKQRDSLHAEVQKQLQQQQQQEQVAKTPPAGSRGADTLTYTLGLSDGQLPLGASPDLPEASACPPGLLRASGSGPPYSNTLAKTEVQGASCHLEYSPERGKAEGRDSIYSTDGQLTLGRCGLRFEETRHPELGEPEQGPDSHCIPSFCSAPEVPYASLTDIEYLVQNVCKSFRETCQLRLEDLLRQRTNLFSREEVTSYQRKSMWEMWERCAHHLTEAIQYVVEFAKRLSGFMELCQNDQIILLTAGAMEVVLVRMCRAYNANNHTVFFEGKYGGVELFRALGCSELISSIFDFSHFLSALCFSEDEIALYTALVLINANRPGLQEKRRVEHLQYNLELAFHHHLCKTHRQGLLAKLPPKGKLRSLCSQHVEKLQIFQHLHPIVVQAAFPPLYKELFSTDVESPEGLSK
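In this cell-based reporter format, copper sulfate (700 uM final) drives Gal4–ROR gamma fusion expression from a metallothionein promoter in Drosophila Schneider cells; compounds preincubated 1 hr, reporter read after 20 hr at ambient temperature.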
Giardia kill = Giardia lamblia killing. Giardia lamblia trophozoite viability. activity change, % at 7.66 µM, hits read low. hit rate 0.15% among 340,000. AID 540267; in the data active = activity change below about -80%; inconclusive = between about -30% and that limit;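 also: parasites exposed to compound for two days anaerobically before the ATP read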
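Trophozoites 100 cells/well + cpd; 48 hrs, 37 deg C, anaerobic. ATPLite 1-Step added, 15-30 min RT, luminescence read (ATP-based viability).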
Gal4-VP16 FLuc = counter-screen for ROR gamma inhibitors: Gal4-VP16 reporter; Drosophila S2 Gal4-VP16 UAS-luciferase, luminescence, 20 h; hit rate 3.5% among 310,000; Potency, µM (titrated, usually from 53.6 µM), hits mostly inhibitors;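 also: Gal4-VP16 expression switched on by copper sulfate through the metallothionein promoter; nearly all actives have a fitted effect of over 50% in size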
BRCA1 expr act = activators of BRCA1 expression; MCF7-BRCA1-FFLuc reporter, luminescence, 48 h; response scale: scaled: vehicle 0%, 10 µM genistein 100%; Potency, µM (highest dose often 46.1 µM), most hits filed as activators; hit rate 1.1% among 380,000; AID 624202; also: nearly all actives have a fitted effect of over 80% in size
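Reporter cells (MCF7, BRCA1 promoter-firefly luciferase) received library compounds across a concentration series for 48 h. End-point luminescence was measured and concentration-effect curves derived after normalization.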
Each line names hits and unclear results; the compound was inactive in the other large screens; ! = not confirmed by another sample. Unless noted, calls follow the shape of the dose curve; as a rule, active = well fitted curve in the direction sought with a large enough effect; inconclusive = small, poorly fitted or top-dose-only effect, or another doubt; inactive = no such curve, though single readings can be large; an effect the other way counts as inactive or inconclusive.

Oc1ccc(/C=N/NP(=S)(c2ccccc2)c2ccccc2)c(O)c1O	none
COc1cc(C=C2C(=O)NC(=O)NC2=O)ccc1OCc1ccc([N+](=O)[O-])cc1	ELG1 DNA repair inconclusive, BRCA1 expr act inconclusive
CC(=O)OCC(=O)[C@@H]1CC[C@H]2[C@H]3CC[C@H]4C[C@@H](O)CC[C@]4(C)[C@@H]3C(=O)C[C@@]12C	none (no result: ELG1 DNA repair, p53 reactivation, Giardia kill, BRCA1 expr act)
COc1ccc(OCC(=O)N2CCN(Cc3cc(=O)n4nc(-c5ccccc5C)sc4n3)CC2)cc1	none (no result: ELG1 DNA repair, p53 reactivation, RORgamma inh, Giardia kill, Gal4-VP16 FLuc)
CCOC(=O)C(O)(c1ccc(NC(=S)NC(=O)c2ccc(Cl)cc2Cl)c(C)c1)C(F)(F)F (stereo unspecified)	p53 reactivation inconclusive, RORgamma inh 12.6µM, Gal4-VP16 FLuc inconclusive
c1ccc2c(c1)[IH]c1ccccc1-2	Giardia kill -98 (no result: ELG1 DNA repair, p53 reactivation, RORgamma inh, Gal4-VP16 FLuc)
COc1ccc(C(C)(C)C)cc1NC(=O)CCCn1c(=O)oc2ccccc21	ELG1 DNA repair inconclusive
O=Cc1cn(Cc2c(F)cccc2Cl)c2ccccc12	ELG1 DNA repair inconclusive, Gal4-VP16 FLuc inconclusive
CC(=O)CC(c1ccccc1)c1c(O)c2cc(O)ccc2oc1=O (stereo unspecified)	none (no result: ELG1 DNA repair, p53 reactivation, Giardia kill, BRCA1 expr act)
CN1C(=O)N(C)C(=O)C2(Cc3cc([N+](=O)[O-])ccc3N(C)C2c2ccccc2)C1=O (stereo unspecified)	none
CN1CCc2cc3c(c4c2[C@H]1Cc1ccccc1-4)OCO3	none (no result: ELG1 DNA repair, p53 reactivation, Giardia kill, BRCA1 expr act)
CCCCn1c(N)c(C(=O)NCc2cccs2)c2nc3ccccc3nc21	ELG1 DNA repair 23.1µM
Nc1cc(Cl)c2nonc2c1[N+](=O)[O-]	ELG1 DNA repair inconclusive, RORgamma inh 2µM, Gal4-VP16 FLuc 2.8µM
O=C(CCl)Nc1nccs1	RORgamma inh inconclusive, Gal4-VP16 FLuc 13µM
O=C(Cc1ccccc1)N1CCN(Cc2ccc(F)cc2)CC1	none
Nc1c(C(=O)NCCCc2ccccc2)c2nc3ccccc3nc2n1Cc1cccs1	ELG1 DNA repair 14.6µM, RORgamma inh inconclusive, Gal4-VP16 FLuc inconclusive
O=C(Nc1ccccc1[N+](=O)[O-])c1ccc(S(=O)(=O)N2CCCC2)cc1	RORgamma inh inconclusive
CC(C)CCn1c(N2CCN(c3cccc(Cl)c3)CC2)nc2c1c(=O)[nH]c(=O)n2C	ELG1 DNA repair 15µM, RORgamma inh inconclusive
Cc1cccc(CN2CCCC(C(=O)c3cccc(OC(C)C)c3)C2)n1 (stereo unspecified)	RORgamma inh 2.24µM, Gal4-VP16 FLuc 15.8µM
COc1cc2c(c3oc4cccc(O)c4c(=O)c13)C1C=CO[C@@H]1O2 (stereo partly specified)	RORgamma inh 13µM, Gal4-VP16 FLuc 10µM (no result: ELG1 DNA repair, p53 reactivation, Giardia kill, BRCA1 expr act)
Cc1cc(OCC(=O)N2CCC(C(=O)O)CC2)c2c3c(c(=O)oc2c1)CCC3	none (no result: p53 reactivation)
CCOC(=O)Cn1cc([N+](=O)[O-])nc1[N+](=O)[O-]	RORgamma inh 10µM, Gal4-VP16 FLuc 12.6µM
NC(=O)CN1CCCC1=O	ELG1 DNA repair inconclusive
O=c1[nH]c(=S)n(Cc2ccc(F)cc2)c(O)c1/C=N/N1CCCCC1	RORgamma inh 11µM, Gal4-VP16 FLuc inconclusive
CC(C)[C@@]1(NC(=O)[C@@H]2C[C@@H]3c4cccc5[nH]cc(c45)C[C@H]3N(C)C2)O[C@@]2(O)[C@@H]3CCCN3C(=O)[C@H](Cc3ccccc3)N2C1=O	RORgamma inh 2.8µM!, Gal4-VP16 FLuc inconclusive
Oc1cccc(Cl)c1Cl	none (no result: ELG1 DNA repair, p53 reactivation, Giardia kill, BRCA1 expr act)
CCOC(=O)c1cc(CC)sc1/N=C/C1C(=O)NC(=S)NC1=O	none
CCOC(=O)C(NC(=O)CC)(Nc1ccc(C(O)(C(=O)OCC)C(F)(F)F)cc1C)C(F)(F)F (stereo unspecified)	none
S=c1[nH]nc(-c2ccco2)n1-c1cccc2ccccc12	RORgamma inh 7.94µM, Gal4-VP16 FLuc 12.6µM
O=C(N/N=C/c1ccccc1OC(=O)N1CCOCC1)c1cccs1	RORgamma inh 2.51µM, Gal4-VP16 FLuc 12.6µM
Cc1cc(C)n(-c2ccc(NN=C(C#N)C#N)cc2)n1	RORgamma inh inconclusive, Gal4-VP16 FLuc 10µM
COc1cccc(-n2c(/C=C/c3ccc(O)c(O)c3)nc3ccccc3c2=O)c1	ELG1 DNA repair 8.2µM
COc1ccc(-n2c(/C=C/c3ccc4c(c3)OCO4)nc3ccccc3c2=O)cc1	ELG1 DNA repair 23µM, Giardia kill inconclusive, Gal4-VP16 FLuc inconclusive
O=[N+]([O-])c1ccc2c(c1)Cc1cc(O)ccc1-2	none (no result: ELG1 DNA repair, p53 reactivation, RORgamma inh, Gal4-VP16 FLuc)
Nc1ncnc2c1ccn2[C@@H]1O[C@H](CO)[C@@H](O)[C@H]1O	RORgamma inh 0.631µM, Gal4-VP16 FLuc 1.12µM (no result: ELG1 DNA repair, p53 reactivation)
CCOC(=O)CNC(=O)CNC(=O)C(Cc1ccc(N(CCCl)CCCl)cc1)NC(C)=O (stereo unspecified)	none
CC(=O)c1cn(Cc2ccccc2F)c2ccccc12	ELG1 DNA repair inconclusive, Gal4-VP16 FLuc 7.1µM
CC(C)NC(=O)N1CCC2(CCNCC2)CC1	none (no result: ELG1 DNA repair, p53 reactivation, Giardia kill, BRCA1 expr act)
COc1ccc(C(=O)C2CCCN(Cc3cnc(C)s3)C2)c(OC)c1 (stereo unspecified)	none

From PubChem BioAssay
